The record followed here is the supplement of paper PMC6522484.

SMILES strings stand for the structures. ± gives the standard deviation of the averaged measurements.

The test system of test [1] is DLD1. The experiment in a line: cell viability (CellTiter-Glo) relative to plate median (fraction of plate median); higher = more viable cells. Conditions: 5 µM; treatment time 24 h; reporter: 7TFP. The method in brief:
(§1)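 Values are well luminescence normalised to the plate median, from either a firefly luciferase or a CellTiterGlo readout on parallel plates. The cells, colorectal cancer lines stably transduced with lentiviral 7TFP or TCF4/Wnt firefly luciferase reporters, were treated with library compounds at a final 5 µM for 24 h. The mean of two independent replicates is listed.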

The next test has as its system HCT116. The description is as above. The conditions noted are these: 5 µM; treatment time 24 h; reporter: TCF4/Wnt. A digest of the protocol: as §1
Test [2] has as its system SW480. The test is described as above. The conditions noted are these: 5 µM; treatment time 24 h; reporter: 7TFP. A digest of the protocol:
as §1

Test [3] concerns DLD1. The experiment in a line: TCF/Wnt firefly luciferase reporter signal relative to plate median (fraction of plate median); higher = higher Wnt reporter signal. The conditions noted are these: 5 µM; treatment time 24 h; reporter: 7TFP. A digest of the protocol: as §1
Test [4] deals with SW480. Described as above. Conditions: 5 µM; treatment time 24 h; reporter: 7TFP. The method in brief:
as §1

For the compound `COC(=O)/C(=C1/OC(=O)C(c2ccccc2)=C1O)c1ccccc1`, the cell viability in the test on DLD1 [1] amounted to 1.06 ± 0.057; in the test with HCT116 it was 1.02 ± 0.12; with SW480 [2], 1.07 ± 0.064. The figures for the “TCF/Wnt firefly luciferase reporter signal” value with DLD1 [3] and with SW480 [4] were 1.05 ± 0.14 and 1.1 ± 0.05, respectively.
For `CC1Cc2ccccc2N1NC(=O)c1ccc(Cl)c(S(N)(=O)=O)c1` (stereo not given) the same measures were 1.01 ± 0.069, 1.1 ± 0.028, 1 ± 0.013, 0.967 ± 0.13 and 1.055 ± 0.0071.
The like results for `C[C@]12CC[C@@H]3c4ccc(O)cc4CC[C@H]3[C@@H]1CC[C@@H]2OC(=O)CCC1CCCC1` were, in that order, 0.957 ± 0.044, 1.01 ± 0.065, 0.967 ± 0.04, 1.17 ± 0.021 and 1.11.
For `CNCC[C@H](Oc1cccc2ccccc12)c1cccs1` the same measures were 1.03 ± 0.067, 1.06 ± 0.021, 1.05 ± 0.028, 0.87 ± 0.023 and 0.97 ± 0.021.
In the case of `CC(=O)Oc1ccc(O)cc1`, the cell viability in the test with DLD1 [1] came out at 1.03 ± 0.021; with HCT116, 1.08 ± 0.035; with SW480 [2], 1.04 ± 0.014. Also, the entries for the “TCF/Wnt firefly luciferase reporter signal” value with DLD1 [3] and in the test on SW480 [4] were 1.07 ± 0.042 and 1.035 ± 0.0071, respectively.
For `CCCCN(CCCC)CCCOC(=O)c1ccc(N)cc1` the same measures were 0.877 ± 0.033, 0.92 ± 0.13, 0.954 ± 0.053, 1.11 ± 0.014 and 0.993 ± 0.011.
For `Cc1c(OCC(F)(F)F)ccnc1C[S+]([O-])c1nc2ccccc2[nH]1` (stereo not given) the same measures were 1.07 ± 0.14, 1.02 ± 0.061, 0.932 ± 0.0014, 1.09 ± 0.021 and 0.959 ± 0.011.
As for `NC[C@H](O)c1ccc(O)c(O)c1`, the cell viability in the test with DLD1 [1] was found to be 1.02 ± 0.035; in the test with HCT116, 0.95 ± 0.071; in the test with SW480 [2] it was 1.005 ± 0.0071. Besides, the “TCF/Wnt firefly luciferase reporter signal” value was 0.962 ± 0.069 with DLD1 [3] and 0.9835 ± 0.0078 in the test with SW480 [4].
`OC(CCN1CCCCC1)(c1ccccc1)c1ccccc1`: the values for the cell viability with DLD1 [1], in the test on HCT116 and in the test on SW480 [2] were 0.982 ± 0.068, 0.916 ± 0.051 and 1.02 ± 0.014, respectively. In addition, the “TCF/Wnt firefly luciferase reporter signal” value in the test with DLD1 [3] came to 0.834 ± 0.2; in the test with SW480 [4] it was 0.878 ± 0.019.
For `CC1=C(/C=C/C(C)=C/C=C/C(C)=C/C=C/C=C(C)/C=C/C=C(C)/C=C/C2=C(C)CCCC2(C)C)C(C)(C)CCC1` [beta-CAROTENE] the same measures were 0.966 ± 0.0042, 1 ± 0.064, 0.984 ± 0.0014, 0.932 ± 0.018 and 0.983 ± 0.052.
For `CC(=O)O[C@H]1CC[C@]2(C)[C@H]3CC[C@@]4(C)[C@H](c5ccoc5)OC(=O)[C@H]5O[C@]54[C@]3(C)[C@H](OC(C)=O)C[C@H]2C1(C)C` [3beta-ACETOXYDEOXODIHYDROGEDUNIN] the same measures were 1.03 ± 0.054, 1.01 ± 0.077, 0.949 ± 0.1, 1.02 ± 0.061 and 1.04 ± 0.028.
Regarding `CC(=O)NS(=O)(=O)c1ccc(NC(=O)c2ccccc2C(=O)O)cc1`, the cell viability in the test on DLD1 [1] came out at 0.946 ± 0.047; in the test with HCT116 it was 0.905 ± 0.13; with SW480 [2] it was 0.93 ± 0.035. For the same compound, the results for the “TCF/Wnt firefly luciferase reporter signal” value in the test with DLD1 [3] and with SW480 [4] were 1.04 ± 0.057 and 1.1 ± 0.042, respectively.
For `CC(=O)OCC(=O)[C@@]12OC3(CCCC3)O[C@@H]1C[C@H]1[C@@H]3CCC4=CC(=O)C=C[C@]4(C)[C@@]3(F)[C@@H](O)C[C@@]12C` the same measures were 0.985 ± 0.021, 0.896 ± 0.16, 0.965 ± 0.023, 0.82 ± 0.093 and 0.771 ± 0.28.
